Assay outcomes as filed in PubChem.
In the library only some 12% were active in any assay of this set; here they are far more common.
HP1b binding inh: inhibitors of HP1-beta chromodomain binding to methylated histone tails. actives 0.56% (n = 390,000). P83916. AID 540317. AlphaScreen HP1-beta / biotin-H3K9me3 peptide binding. Potency, µM (doses to about 114 µM), usual class: inhibitors; also: nearly all actives have a fitted effect of over 70% in size
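Compound inhibition of the preformed complex between 50 nM HP1-beta and 50 nM biotinylated H3K9me3 peptide was read by AlphaScreen. Buffer was PBS pH 7.4 with 0.01% Tween-20. Incubations ran 30 min at room temperature, with 10 ug/mL donor/acceptor beads.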
G9a block: inhibitors of human histone lysine methyltransferase G9a | Q96KQ7 | G9a H3K9 monomethylation, AlphaScreen, 2 h | Potency, µM (doses to about 102 µM), actives largely listed as inhibitors | actives 8.8% (n = 350,000); also: nearly all actives have a fitted effect of over 75% in size
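Chemiluminescent proximity detection of H3K9 monomethylation, read after 10 min bead incubation in the dark. Reaction: 20 nM G9a, 500 nM biotin-H3K9 peptide, 20 uM SAM cofactor, 2 h, room temperature, following 15 min enzyme-compound preincubation.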
Sfp PPTase inh: inhibitors of Bacillus subtilis Sfp phosphopantetheinyl transferase. Biochemical Sfp PPTase activity, qHTS. Potency, µM, usual class: inhibitors. actives 3.5% (n = 310,000). AID 1490;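 also: the enzyme is Sfp with the accession as filed and its product quenches rhodamine fluorescence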
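After 15 min at room temperature with compound, 15 nM Sfp received 5 uM rhodamine-CoA plus 12.5 uM BHQ-2-ybbR (50 mM Hepes pH 7.6, 10 mM MgCl2). Rate came from the fluorescence difference over 30 min, ex 525/em 598 nm.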
JMJD2A Tudor inh: JMJD2A Tudor domain (human) inhibition. O75164. AlphaScreen JMJD2A-Tudor / H3K4me3 peptide binding. actives 4.4% (n = 390,000). Potency, µM (doses to about 114 µM), hits mostly inhibitors; also: nearly all actives have a fitted effect of over 50% in size
BAZ2B block: blocks human BAZ2B | actives 4.4% (n = 360,000) | AlphaScreen BAZ2B-H3K14Ac peptide displacement | Potency, µM (series often up to 114 µM), usual class: inhibitors | AID 504333 | Q9UIF8; also: nearly all actives have a fitted effect of over 60% in size
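Multi-concentration screen (max 110 uM) measuring displacement of acetylated histone H3 peptide from BAZ2B by AlphaScreen, using 50 nM protein, 50 nM peptide and 10 ug/mL streptavidin donor plus Ni-chelate acceptor beads.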
PLK1 PBD block: inhibitors of human PLK1 polo-box domain binding; actives 2.8% (n = 360,000); Potency, µM, hits mostly inhibitors; Plk1 PBD binding of FITC phosphopeptide, fluorescence polarization; also: series mostly up to about 57 µM; nearly all actives have a fitted effect of over 65% in size
A number is an active result; [ ] = dose if it differs, or a comment. Calls follow the shape of the dose curve; as a rule, active = well fitted curve in the direction sought with a large enough effect; inconclusive = small, poorly fitted or top-dose-only effect, or another doubt; inactive = no such curve, though single readings can be large; an effect the other way counts as inactive or inconclusive.

How did Cc1cc(C#Cc2c(-c3ccccc3)n(C)c3ccccc23)ccc1F do in these assays?
HP1b binding inh: inactive; G9a block: inactive; Sfp PPTase inh: inactive; JMJD2A Tudor inh: inactive; BAZ2B block: inactive; PLK1 PBD block: inactive

Results for COCCn1c(C)cc(O)c(C(c2ccccc2Cl)N2CCN(c3ccccc3)CC2)c1=O (stereo not given) ?
HP1b binding inh: inactive; G9a block: inactive; JMJD2A Tudor inh: inactive; BAZ2B block: inactive

What do the screens show for `CC1Oc2ccccc2OC1(O)c1ccccn1` (stereo not given)?
HP1b binding inh: inactive; G9a block: 20µM; Sfp PPTase inh: inactive; JMJD2A Tudor inh: 50.1µM; BAZ2B block: inactive; PLK1 PBD block: inactive

Results for Cn1c(SCC(=O)NCC2CCCO2)nnc1-c1ccc(Cl)cc1 (stereo not given) ?
HP1b binding inh: inactive; G9a block: inactive[12.7 µM]; JMJD2A Tudor inh: inactive; BAZ2B block: inactive; PLK1 PBD block: inactive

Results for Cc1ccc(Cl)cc1N1CCN(Cc2nc3ccsc3c(=O)[nH]2)CC1 ?
HP1b binding inh: inactive; G9a block: 2.82µM; Sfp PPTase inh: inactive; JMJD2A Tudor inh: inactive[11.4 µM]; BAZ2B block: inactive; PLK1 PBD block: 29.9µM

How did S=C(N/N=C/c1ccc(Cl)cc1)N1CCOCC1 do in these assays?
HP1b binding inh: inactive; G9a block: inconclusive; Sfp PPTase inh: inactive; JMJD2A Tudor inh: inactive; BAZ2B block: inconclusive; PLK1 PBD block: inactive

What do the screens show for `Cc1cc(C)c(-c2c(O)c3cccc4c3n(c2=O)CCC4)c(C)c1`?
HP1b binding inh: inactive; G9a block: inactive; Sfp PPTase inh: inactive; JMJD2A Tudor inh: inactive[11.4 µM]; BAZ2B block: inactive; PLK1 PBD block: inactive

Results for CC(Nc1ccc2c(c1)OCCO2)C(=O)N1CCc2ccccc21 (stereo not given) ?
HP1b binding inh: inactive; G9a block: inconclusive; Sfp PPTase inh: inactive; JMJD2A Tudor inh: inconclusive; BAZ2B block: 44.7µM; PLK1 PBD block: inactive

Results for Cc1ccc(-n2c(=O)c3cccnc3n2CC(=O)Nc2ccc(Br)cc2)cc1C ?
HP1b binding inh: inactive; G9a block: inactive; JMJD2A Tudor inh: inactive; BAZ2B block: inactive

What do the screens show for `COc1ccccc1OCC(=O)N/N=C/c1cccc2cccnc12`?
HP1b binding inh: inactive; Sfp PPTase inh: inactive; JMJD2A Tudor inh: 56.2µM; BAZ2B block: 35.5µM; PLK1 PBD block: inactive

What do the screens show for `CSc1nc(-c2ccccc2)c(C#N)c(=O)[nH]1`?
HP1b binding inh: inactive; G9a block: inactive; Sfp PPTase inh: inactive; JMJD2A Tudor inh: inactive[11.4 µM]; BAZ2B block: inactive; PLK1 PBD block: 27µM

Results for [O-]/[N+](=C\c1ccncc1)c1ccc(Br)cc1 ?
HP1b binding inh: inactive; G9a block: 39.8µM; Sfp PPTase inh: inconclusive; JMJD2A Tudor inh: inactive; BAZ2B block: inconclusive; PLK1 PBD block: 21.2µM

Results for S=C(NCCCc1ccccc1)Nc1ccccc1 ?
HP1b binding inh: inactive; G9a block: inactive; Sfp PPTase inh: inactive; JMJD2A Tudor inh: inactive; BAZ2B block: inactive; PLK1 PBD block: inactive

How did Cc1ccc(C)c2[nH]c(=O)c(CCNC(=O)c3ccc(Br)o3)cc12 do in these assays?
HP1b binding inh: inactive; JMJD2A Tudor inh: inactive; PLK1 PBD block: inactive

How did Cc1cccc([C@@H]2C[C@H]3CN(Cc4cccc(Cl)c4)C(=O)[C@]34CCCN24)n1 do in these assays?
HP1b binding inh: inactive; G9a block: 40µM; Sfp PPTase inh: inactive; JMJD2A Tudor inh: inactive; BAZ2B block: inactive; PLK1 PBD block: inactive

What do the screens show for `CCC1(c2ccc(Cl)cc2)NC(=S)N(c2ccccc2)N1` (stereo not given)?
HP1b binding inh: inactive; G9a block: 12.6µM; Sfp PPTase inh: 56.2µM; JMJD2A Tudor inh: inactive; BAZ2B block: inactive; PLK1 PBD block: inconclusive

How did COc1ccc(CC(=O)NNC(=S)NC(=O)c2cccnc2)cc1 do in these assays?
HP1b binding inh: inactive; Sfp PPTase inh: inconclusive; JMJD2A Tudor inh: 20µM; BAZ2B block: inactive; PLK1 PBD block: inconclusive

Results for O=S(=O)(N[C@H](CO)c1ccccc1)c1ccc(Br)cc1F ?
HP1b binding inh: inactive; JMJD2A Tudor inh: inactive; PLK1 PBD block: inactive

How did COc1ccc(N2CCN(C(=O)C3CCCN(S(=O)(=O)c4ccc(F)cc4)C3)CC2)cc1 (stereo not given) do in these assays?
HP1b binding inh: inactive; Sfp PPTase inh: inactive; JMJD2A Tudor inh: inactive; BAZ2B block: 40µM; PLK1 PBD block: inactive

How did CN(C)c1ccc(O)c2c1CC1CC3[C@@H](N(C)C)C(=O)C(C(N)=O)C(=O)[C@]3(O)C(=O)C1C2=O (stereo not given in full) do in these assays?
HP1b binding inh: inactive; JMJD2A Tudor inh: 8.9µM; PLK1 PBD block: inactive

What do the screens show for `Cc1cc(-c2csc(NC(=O)c3ccccc3C(F)(F)F)n2)c(C)n1Cc1ccccc1`?
HP1b binding inh: inactive; G9a block: 44.7µM; Sfp PPTase inh: inactive; JMJD2A Tudor inh: inactive; BAZ2B block: inactive; PLK1 PBD block: inactive

Results for O=C(CN1CCN(S(=O)(=O)c2ccccc2)CC1)Nc1ccc2c(c1)OCO2 ?
HP1b binding inh: inactive; G9a block: inactive[12.7 µM]; Sfp PPTase inh: inactive; JMJD2A Tudor inh: inactive; BAZ2B block: inactive; PLK1 PBD block: inactive

How did Cc1ccc(C2Nc3cccc4cccc(c34)N2)s1 do in these assays?
HP1b binding inh: inconclusive; G9a block: 13µM; Sfp PPTase inh: inconclusive; JMJD2A Tudor inh: inconclusive; BAZ2B block: inconclusive; PLK1 PBD block: inconclusive

How did COc1ccc(-n2cc(CN(C)C3CCOCC3)c(-c3cccc(F)c3)n2)cc1 do in these assays?
HP1b binding inh: inactive; G9a block: inactive; Sfp PPTase inh: inactive; JMJD2A Tudor inh: inactive; BAZ2B block: inactive; PLK1 PBD block: 24µM

How did CCCC(=O)Nc1c2c(nn1-c1ccccc1)CSC2 do in these assays?
HP1b binding inh: inactive; G9a block: inactive; Sfp PPTase inh: inactive; JMJD2A Tudor inh: inactive; BAZ2B block: inactive; PLK1 PBD block: inactive

How did Cc1cc(C)c(C)c(S(=O)(=O)N2CCN(S(=O)(=O)c3ccc4c(c3)OCCO4)CC2)c1C do in these assays?
JMJD2A Tudor inh: inactive

How did Cc1nnc(C)c2c(C)n(Cc3ccc4c(c3)OCO4)c(C)c12 do in these assays?
HP1b binding inh: inactive; G9a block: inactive[12.7 µM]; Sfp PPTase inh: inactive; JMJD2A Tudor inh: inconclusive; BAZ2B block: inactive; PLK1 PBD block: inactive

How did COc1cc(/C=C2\C(=N)N3N=C(N4CCOCC4)SC3=NC2=O)ccc1OC(=O)c1ccccc1 do in these assays?
HP1b binding inh: inactive; G9a block: 20µM; Sfp PPTase inh: inactive; JMJD2A Tudor inh: inconclusive; BAZ2B block: 50.1µM; PLK1 PBD block: 26.7µM

How did O=C(c1c(F)c(F)c(F)c(F)c1F)N1CCc2ccccc21 do in these assays?
HP1b binding inh: inactive; JMJD2A Tudor inh: 56µM; PLK1 PBD block: 24µM

How did O=C(COC(=O)c1cc(-c2ccccc2Cl)nc2ccccc12)Nc1ncc(C(F)(F)F)cc1Cl do in these assays?
HP1b binding inh: inconclusive; G9a block: inactive; Sfp PPTase inh: 40µM; JMJD2A Tudor inh: inconclusive; BAZ2B block: inconclusive; PLK1 PBD block: inactive

How did CN(C)C(=O)c1ccc(-c2cncnc2NCc2cccs2)cc1 do in these assays?
Sfp PPTase inh: 50µM

What do the screens show for `COc1cc(C2NC(=O)C(C#N)=C(S)N2c2ccccc2)ccc1OC(C)C` (stereo not given)?
HP1b binding inh: inactive; G9a block: inconclusive; Sfp PPTase inh: 39.8µM; JMJD2A Tudor inh: inactive; BAZ2B block: inactive; PLK1 PBD block: inactive
